Compound activity from PubChem BioAssay.
ADAM17 inh – inhibitors of human ADAM17. recombinant ADAM17, EDANS/DABCYL FRET peptide cleavage. inhibition, % at 6.95 µM. hit rate 0.83% among 370,000. AID 720648. P78536;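 active = inhibition above the mean of compounds lying between control limits plus 3 SD, set per campaign, cut at about 8.5% in these data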;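 note: 0% = DMSO-only wells as the low control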
Target sequence (P78536 215-824 limits assumed): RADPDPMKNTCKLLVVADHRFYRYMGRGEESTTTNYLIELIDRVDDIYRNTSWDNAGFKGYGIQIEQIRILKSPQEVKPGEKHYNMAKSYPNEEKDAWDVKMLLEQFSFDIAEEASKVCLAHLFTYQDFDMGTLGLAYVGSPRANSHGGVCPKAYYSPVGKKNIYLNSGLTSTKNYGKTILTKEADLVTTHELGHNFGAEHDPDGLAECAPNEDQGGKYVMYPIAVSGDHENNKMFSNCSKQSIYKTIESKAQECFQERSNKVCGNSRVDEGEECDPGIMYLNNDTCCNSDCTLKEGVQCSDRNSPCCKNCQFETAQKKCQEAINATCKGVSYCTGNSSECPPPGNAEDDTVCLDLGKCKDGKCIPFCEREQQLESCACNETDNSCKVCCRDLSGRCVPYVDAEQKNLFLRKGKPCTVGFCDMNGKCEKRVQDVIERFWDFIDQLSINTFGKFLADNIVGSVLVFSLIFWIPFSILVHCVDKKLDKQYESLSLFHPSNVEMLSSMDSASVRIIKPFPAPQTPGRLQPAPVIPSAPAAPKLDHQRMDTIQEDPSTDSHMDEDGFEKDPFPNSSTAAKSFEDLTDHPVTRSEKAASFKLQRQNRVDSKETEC
ADAM10 inh – inhibitors of human ADAM10; O14672; recombinant ADAM10, EDANS/DABCYL FRET peptide cleavage, 3 h; inhibition, % at 7 µM; hit rate 0.62% among 370,000;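 active = inhibition above a per-campaign cutoff equal to the mean of compounds falling between control-based bounds plus 3 SD, cut at about 20% in these data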;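 note: 0% = DMSO wells while the 100% control is not disclosed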
GRIN3A LBD mod – NR3A (human) ligand-binding domain modulation. NR3A LBD differential scanning fluorimetry, Tm shift; 0% = protein alone, 100% = glycine-bound protein. Tm shift relative to glycine control, % at 25 µM. hit rate 2.5% among 340,000;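 active = melting temperature shift of at least 10% of the positive control shift, at one fixed dose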
FAS TE block – FAS thioesterase (human) inhibition. AID 602261. hit rate 0.67% among 360,000. inhibition, % at 15 µM. recombinant FAS-TE, OMFH fluorogenic substrate, fluorescence endpoint;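 active = compounds whose normalised, plate-corrected inhibition of enzyme fluorescence in the single-dose primary screen is 50% or more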;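 note: 0% = DMSO with enzyme and 100% = substrate without enzyme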
HGIII-sPLA2 inh – Blocks human group III sPLA2 activity; Q9NZ20; QFRET BODIPY PC-A2 liposome hydrolysis, fluorescence; inhibition, % at 12.2 µM; hit rate 0.56% among 370,000; AID 743126;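 active = inhibition above mean plus 3 SD of compounds lying within the high and low control bounds, cut at about 19% in these data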;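 note: 0% = median of test compound wells and 100% = no enzyme DMSO wells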
* hit, by the source's call; i = inactive; / = no result given. Compounds with a hit are over-represented: about 4.3% of the library has one in this group of screens.

SMILES	ADAM17 inh	ADAM10 inh	GRIN3A LBD mod	FAS TE block	HGIII-sPLA2 inh
CC(=O)Oc1cccc(/C=C2\Sc3ccccc3C2=O)c1	-0.4	3.5	17.0*	2.8	-9.1
CCCCOc1ccc(-c2cc(C(=O)NNC(=S)NCC)c3ccccc3n2)cc1	/	/	17.4*	30.0	/
C=C(CN(C)C)C(=O)c1ccc(C)cc1C	-0.8	-12.2	14.0*	-5.6	0.6
Nc1nnc(SCC(=O)Nc2ccc(S(=O)(=O)N3CCOCC3)cc2)s1	/	/	-1.6	-9.4	/
CC(=O)Nc1cccc(NC(=O)c2cc(Cl)ccc2Cl)c1	-0.6	-2.8	-0.4	-0.1	0.5
COc1c(C)cc(Br)cc1C(=O)Nc1cccc(NC(=O)c2ccco2)c1	/	/	-3.9	16.4	/
N#Cc1ccc(/C=C\c2nccc3c2[nH]c2ccccc23)cc1	-102.5	-349.2	11.6*	5.7	-13.1
O=C(NCc1ccccc1)[C@H]1CCCN1C(=O)[C@H]1CCCN1C(=O)N1CCCCC1	2.1	15.0	/	/	3.7
O=C(O)c1cccc(-n2sc3ccccc3c2=O)c1	-3.8	1.6	22.8*	-11.8	8.4
C/C(=N/NC(=O)c1cccnc1)c1cccc(O)c1	-3.8	-8.8	/	/	11.4
COc1cc(/C=C2\SC(=S)N(CCCCC(=O)O)C2=O)ccc1OS(=O)(=O)c1ccc(C)cc1	-1.1	6.6	31.4*	-34.0	-27.9
O=c1cc(-c2ccc(O)c(O)c2)oc2cc(O)c([C@@H]3O[C@H](CO)[C@@H](O)[C@H](O)[C@H]3O)c(O)c12	-2.6	3.5	18.5*	-8.5	3.6
CCOc1ccc(S(=O)(=O)Nc2ccccc2C(=O)N/N=C/c2c(OC)ccc3ccccc23)cc1	4.1	3.6	22.1*	46.3	-47.3
CCOC(=O)[C@@]12CCC3=C1N(CCC3)C(=O)[C@H](CC(=O)NCCCOC)C2	-8.9	-13.0	/	/	19.2
O=C(Nc1ccc(-c2nc3cccnc3s2)cc1)c1cccnc1Cl	-27.7	-68.7	1.4	-2.1	-19.6
S=c1[nH]nc(-c2ccccn2)n1/N=C/c1ccccc1	-1.4	-5.7	-0.5	-7.2	17.6
O=C(Nc1ccccc1)c1cnc2ccccc2n1	-1.6	-3.2	2.9	-4.2	6.1
O=C(COC(=O)c1ccc(O)cc1O)NC12CC3CC(CC(C3)C1)C2	-0.9	3.3	-8.4	6.6	-38.5
COc1ccc(C(=O)Sc2nncc3ccccc23)cc1	5.6	17.5	13.0*	4.7	9.4
Cc1ccc(NC(=O)O/N=C/c2ccc(N(C)C)cc2)cc1	-11.4	-21.0	18.6*	15.8	1.7
CC(=O)NC(Cc1ccc2c(c1)OCO2)C(=O)N1CCCN(C(C)=O)CC1 (configuration not stated)	-1.8	-7.0	/	/	11.0
O=C(N/N=C/c1c[nH]c2ccc(Br)cc12)c1ccccn1	-3.0	-2.8	10.2*	-0.3	-3.3
O=C(Oc1ccc[nH]c1=O)c1ccccc1	-4.1	-5.8	/	-4.8	6.3
CSc1n[nH]c(-c2cccs2)n1	-2.1	2.6	/	/	-0.7
O=C(NCCc1c[nH]c2ccccc12)c1ccc([N+](=O)[O-])cc1	-2.3	-0.3	24.6*	20.2	-33.7
SMILES	ADAM17 inh	ADAM10 inh	GRIN3A LBD mod	FAS TE block	HGIII-sPLA2 inh
Cc1cc(C(=O)CSc2nc3ccccc3[nH]2)c(C)n1Cc1ccco1	0.5	-3.9	13.1*	9.0	-17.9
O=C(Nc1ccc(/C=C/c2nc3ccccc3o2)cc1)c1c(F)cccc1F	-52.9	-123.4	19.6*	10.3	3.4
CC(C)C[C@H](NC(=O)c1nc[nH]c1C(=O)N[C@@H](CCCCN)C(=O)OC(C)(C)C)C(=O)OC(C)(C)C	/	/	0.5	-15.0	/
CCOc1ccc(/C=N/NC(=O)c2cc3ccccc3cc2OC)cc1	-9.9	-23.9	24.2*	17.3	-0.7
Nc1ccn([C@@H]2O[C@H](C(=O)N[C@H](Cc3ccccc3)C(=O)N3CCSC3)[C@@H](O)[C@H]2O)c(=O)n1	-5.4	-10.9	/	/	2.3
CC(C)(C)c1ccc(C(=O)Nc2ccc(S(=O)(=O)Nc3cnc4ccccc4n3)cc2)cc1	-10.7	2.9	12.9*	-44.0	-0.6
Cc1noc(C)c1C(=O)OCC(=O)NC1CCCCC1C (configuration not stated)	-6.4	-6.2	-1.8	-5.5	1.3
Cc1ccc(-n2c(C)cc(C3N=C(N)Nc4nc5ccccc5n43)c2C)c(C)c1 (configuration not stated)	2.6	6.6	-22.9	-7.8	-8.2
CCCCOCCCNC(=O)C[C@H]1C(=O)N(CCCOC)C2=CCCCC[C@]21C(=O)OC	0.6	-1.8	/	/	-3.3
O=C(OCc1c(-c2ccccc2)ncc2ccccc12)c1ccc(F)cc1	-2.9	-5.5	14.0*	35.3	8.0
COc1cc(OC)c2ccc(=O)oc2c1C(CCN1CCOCC1)c1ccc2c(c1)OCO2 (configuration not stated)	-7.1	-16.2	15.4*	12.4	2.2
CCCc1cc(-c2n[nH]c(C)c2-c2ccc(C(=O)OCC)o2)c(O)cc1O	0.2	-13.0	34.7*	-15.8	-25.8
Cc1occc1C(=O)N1CCN(c2ccccc2)CC1	-1.5	-3.8	11.5*	-8.6	7.4
COc1ccc(NC(=O)Nc2ccc(OCC(=O)N3CCOCC3)cc2)cc1OC	-0.1	-1.0	10.7*	-4.7	2.9
O=C(Nc1ccc(-c2nc3cccnc3s2)cc1)c1ccc(Br)o1	-58.6	-184.3	19.9*	-3.5	-6.1
CC(C)(C)c1ccc(-c2nnc3sc(COc4ccccc4)nn23)cc1	0.0	1.2	/	/	-3.1
Cc1ccc(F)cc1NC(=O)c1ccc(NS(=O)(=O)c2ccc(Br)s2)cc1	-2.0	-0.2	16.3*	6.7	-29.7
C[C@@H]1CN([C@@H](C)CO)C(=O)CCCn2cc(nn2)CO[C@H]1CN(C)C(=O)NC1CCCCC1	-1.6	-4.3	/	/	-1.8
COc1ccc(S(=O)(=O)n2nc(-c3ccc(Cl)cc3)cc2N)cc1OC	7.3	-5.2	14.2*	17.3	-17.6
Cc1ccc2nc(-c3ccc(NC(=S)NCC(C)(C)CN(C)C)cc3)sc2c1	-281.6	i	-1.0	1.3	-10.1
COC(=O)[C@]12C[C@H](CC(=O)N3CCC(c4ccccc4)CC3)C(=O)N(Cc3ccccc3)C1=C[C@H](C1CCCC1)O[C@@H]2C	2.3	7.0	/	/	-13.8
CC(/C=N/NC(=O)c1nnn(-c2nonc2N)c1C(C)C)=C\c1ccco1	-3.9	-4.1	18.7*	2.8	-10.6
CCOC(=O)N1CCN(C(=O)C[C@H]2C[C@@]3(C(=O)OC)C(=C[C@H](COCc4ccccc4)O[C@@H]3C)N(Cc3ccc(Cl)cc3Cl)C2=O)CC1	2.4	7.3	/	/	-12.8
O=C(c1ccccc1Oc1ccc(C(F)(F)F)cc1[N+](=O)[O-])N1CCOCC1	-3.5	-9.2	2.3	-9.8	3.5
